# Experimental data published in PubChem BioAssay (NCATS).
# Values joined by “and” are separate entries in the source; they are usually repeats but may differ in a detail not shown here. Identical values can stand only once. Unmarked numbers belong to inactive results. Results filed as inconclusive are left out. Where a call stands in place of a potency, no number is given. Active and inactive are the calls of the source. Unless noted, calls follow the shape of the dose curve; as a rule, active = well fitted curve in the direction sought with a large enough effect; inconclusive = small, poorly fitted or top-dose-only effect, or another doubt; inactive = no such curve, though single readings can be large; an effect the other way counts as inactive or inconclusive.
# Legend:
# [1] = molecular target: Tyrosine-protein kinase Yes (Homo sapiens) (UniProt P07947); assay: qHTS for small molecule inhibitors of Yes1 kinase: Primary Screen (AID 686947); settings: Yes1 kinase biochemical qHTS inhibition; series mostly up to 76.9 µM; also: nearly all actives have a fitted effect of over 60% in size; also: potency is read from the fitted curve at half-maximal effect
# How it was run: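 In this qHTS format, inhibition is expressed relative to DMSO controls with enzyme (maximum) and without enzyme (minimum). The 60 min room-temperature reaction uses 0.1 mM ATP, with ADP detected by luminescence.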
# [2] = qHTS for small molecule inhibitors of Yes1 kinase: Counter Assay (AID 686950); settings: series mostly up to 76.9 µM;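 also: no kinase present so only ADP-Glo detection of a fixed ADP amount is tested; luminescence from ADP-Glo reporting ADP in a fixed ATP and ADP mixture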
# How it was run: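 No kinase present; 0.08 mM ATP + 0.02 mM ADP in 50 mM Tris pH 7.5, 10 mM MgCl2, 150 mM NaCl, 1 mM DTT; 20 min compound preincubation, 60 min RT, ADP-Glo luminescence, normalized to ATP/ADP (max) and ATP-only (min).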
# [3] = qHTS assay for environmental chemicals that activate the Aryl hydrocarbon Receptor (AhR) signaling pathway (AID 651777); settings: 1A2-DRE human hepatoma cells, luciferase, 24 h; stronger effect = higher value; also: nearly all actives have a fitted effect of over 15% in size
# How it was run: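 Concentration–response screening used 1,200 1A2-DRE cells per well, 24 hr compound exposure (37 C, 5% CO2), and One-Glo luminescence as the AhR-driven CYP1A2 reporter signal.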
# [4] = molecular target: Peroxisome proliferator-activated receptor alpha (Homo sapiens) (UniProt Q07869); assay: qHTS assay for small molecule agonists of the peroxisome proliferator-activated receptor alpha (PPARalpha) signaling pathway (AID 651778); settings: PathHunter PPARalpha complementation, chemiluminescence, 6 h; stronger effect = higher value
# How it was run: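 Enzyme-fragment complementation assay in which ligand-bound PPARalpha translocates and forms an active enzyme that generates chemiluminescence. Cells were plated overnight, exposed to compound for 6 hr at 37 C, and then given detection reagent for 60 min at room temperature.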
# [5] = molecular target: Nuclear receptor ROR-gamma (Homo sapiens) (UniProt P51449); assay: qHTS assay for small molecule antagonists of the retinoid-related orphan receptor gamma (ROR-gamma) signaling pathway (AID 651802); settings: ROR-gamma antagonist cell reporter assay; series mostly up to 92.2 µM;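 also: CHO cells with doxycycline-induced ROR-gamma expression; luciferase reporter luminescence driven by ROR response element; nearly all actives have a fitted effect of over 60% in size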
# How it was run: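 Doxycycline-induced reporter activity in engineered CHO cells (TET-inducible ROR, RORE-LUC) was measured by luminescence after 16hr compound exposure at 37C.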
# [6] = qHTS assay for small molecule agonists of the antioxidant response element (ARE) signaling pathway measured by Nrf2-dependant transcriptional activity (AID 720636; active = well fitted curve in the direction sought with a large enough effect in the repeat runs; an effect the other way counts as inactive or inconclusive;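 also: HepG2 cells with an ARE-driven luciferase reporter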); settings: ARE-luc HepG2, Nrf2 luciferase reporter, 16 h; series mostly up to 92.4 µM
# How it was run: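 Attachment 6 hr at 37 C, then compound versus DMSO vehicle for 16 hr in ARE-luc HepG2 cells (1% dialyzed FBS); luminescence recorded 30 min after ONE-Glo addition at room temperature.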
# [7] = qHTS for compounds that reverse cellular toxicity of Amyloid beta (A-beta) peptide in yeast: LOPAC Validation Assay (AID 720559); settings: yeast expressing A-beta; series mostly up to 46.1 µM
# How it was run: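 Yeast expressing toxic A-beta grown with pinned compounds at 30 C for 48 hr. Growth measured as absorbance at 600 nm; data normalized to DMSO and to an equimolar FeCl3/clioquinol mixture as positive control.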
# [8] = qHTS for Activators of Parkin Expression: LOPAC Validation Assay (NLuc Reporter) (AID 720572); settings: Parkin promoter NanoLuc reporter cells, luminescence, percent of positive control, DMSO as zero; series mostly up to 46.1 µM
# How it was run: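 NLuc signal, read 10 min after reagent and following a prior FLuc read, is normalized to DMSO (0) and positive controls (100%). Cells: neuronal Parkin-promoter coincidence reporter line; compounds tested 7-point, 24 h, 37 C, 5% CO2.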
# [9] = qHTS for Activators of Parkin Expression: LOPAC Validation Assay (FLuc Reporter) (AID 720573); settings: Cell line, PRKN promoter firefly luciferase reporter, vehicle wells = 0, positive control = 100%; series mostly up to 46.1 µM
# How it was run: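 Neuronal cell line stably expressing FLuc/NLuc coincidence reporter under the Parkin promoter, 1,500 cells/well, dosed 24 h after seeding in 7-point series for 24 h at 37 C. FLuc luminescence read; normalized to DMSO and positive control (100%).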
# Tyrosine-protein kinase Yes (Homo sapiens), sequence (P07947 whole entry, looked up): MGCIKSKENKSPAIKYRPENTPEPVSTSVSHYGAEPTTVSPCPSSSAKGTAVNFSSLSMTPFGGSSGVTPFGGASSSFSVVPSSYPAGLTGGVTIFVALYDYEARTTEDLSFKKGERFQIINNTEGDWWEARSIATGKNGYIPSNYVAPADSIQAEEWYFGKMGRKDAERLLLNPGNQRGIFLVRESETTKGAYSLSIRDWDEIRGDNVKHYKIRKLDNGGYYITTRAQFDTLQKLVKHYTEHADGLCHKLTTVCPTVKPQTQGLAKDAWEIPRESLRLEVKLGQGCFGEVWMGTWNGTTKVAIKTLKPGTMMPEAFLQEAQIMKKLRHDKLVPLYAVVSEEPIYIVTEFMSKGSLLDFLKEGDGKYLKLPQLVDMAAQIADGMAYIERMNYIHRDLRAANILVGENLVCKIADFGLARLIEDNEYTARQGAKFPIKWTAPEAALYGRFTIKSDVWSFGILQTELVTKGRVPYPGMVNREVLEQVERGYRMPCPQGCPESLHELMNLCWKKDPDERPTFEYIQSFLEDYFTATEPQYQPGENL
# Peroxisome proliferator-activated receptor alpha (Homo sapiens), sequence (Q07869 whole entry, looked up, the tested form may be a part): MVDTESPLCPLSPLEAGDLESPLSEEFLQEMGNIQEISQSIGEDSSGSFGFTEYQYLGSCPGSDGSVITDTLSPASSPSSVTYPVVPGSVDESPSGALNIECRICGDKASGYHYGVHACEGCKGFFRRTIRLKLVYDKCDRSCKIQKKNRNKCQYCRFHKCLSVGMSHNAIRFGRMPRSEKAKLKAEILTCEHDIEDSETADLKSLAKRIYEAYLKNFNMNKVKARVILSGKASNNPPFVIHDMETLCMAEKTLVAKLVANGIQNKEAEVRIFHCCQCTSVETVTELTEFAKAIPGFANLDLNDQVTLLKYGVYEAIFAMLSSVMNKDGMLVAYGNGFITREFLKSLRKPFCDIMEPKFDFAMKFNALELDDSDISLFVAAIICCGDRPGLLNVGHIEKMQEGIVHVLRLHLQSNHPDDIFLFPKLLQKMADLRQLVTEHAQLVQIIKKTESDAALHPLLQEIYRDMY
# Nuclear receptor ROR-gamma (Homo sapiens), sequence (P51449 whole entry, looked up): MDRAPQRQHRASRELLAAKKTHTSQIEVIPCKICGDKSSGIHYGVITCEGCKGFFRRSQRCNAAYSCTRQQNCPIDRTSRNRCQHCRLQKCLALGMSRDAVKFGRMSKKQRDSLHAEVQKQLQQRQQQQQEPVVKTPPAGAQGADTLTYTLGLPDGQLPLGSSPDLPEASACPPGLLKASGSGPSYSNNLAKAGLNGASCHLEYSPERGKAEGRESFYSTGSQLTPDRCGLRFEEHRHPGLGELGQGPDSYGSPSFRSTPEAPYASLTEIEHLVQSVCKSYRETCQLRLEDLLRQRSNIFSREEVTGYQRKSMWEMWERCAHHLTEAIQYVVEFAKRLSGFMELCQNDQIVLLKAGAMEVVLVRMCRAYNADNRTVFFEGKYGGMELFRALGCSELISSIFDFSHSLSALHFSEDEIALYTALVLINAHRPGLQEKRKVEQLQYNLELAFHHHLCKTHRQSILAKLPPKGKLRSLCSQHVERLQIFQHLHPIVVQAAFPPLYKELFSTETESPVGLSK
smiles,measurement,setting,value
CC(C)C[C@H](NC(=O)c1cc2ccccc2s1)C(=O)N1CCN(C(=O)[C@H](CO)NS(=O)(=O)c2ccc(Cl)cc2Cl)CC1,Potency,[1],inactive
same,outcome,[2],inactive
CC1=C[C@@H]2[C@@H]([C@@H](O)C[C@@]3(C)[C@H]2C[C@@H](C)[C@]3(O)C(=O)CO)[C@@]2(C)Cc3cnn(-c4ccccc4)c3C=C12,Potency,[1],inactive
same,outcome,[2],inactive
O=C1C(CCC(O)c2ccc(F)cc2)C(c2ccc(O)cc2)N1c1ccc(F)cc1 (centres undefined),Potency,[1],inactive
same,outcome,[2],inactive
COc1cc2ncn(-c3cc(OCc4ccccc4S(C)(=O)=O)c(C#N)s3)c2cc1OC,Potency,[1],0.232 µM (active)
same,outcome,[2],inactive
COc1nc(C)cnc1NS(=O)(=O)c1cccnc1-c1ccc(-c2nnco2)cc1,Potency,[1],inactive
same,outcome,[2],inactive
CNC(=O)c1cc(Oc2ccc(NC(=O)Nc3ccc(Cl)c(C(F)(F)F)c3)c(F)c2)ccn1,Potency,[1],4.87 µM (active)
same,outcome,[2],inactive
Cc1cccc(Nc2nc(N[C@@H]3CCCC[C@H]3N)ncc2C(N)=O)c1,Potency,[1],0.387 µM (active)
same,outcome,[2],inactive
Cc1ccc(NC(=O)c2ccc(CN3CCN(C)CC3)cc2)cc1Nc1nc(-c2cccnc2)cs1,Potency,[1],0.345 µM (active)
same,outcome,[2],inactive
Cc1nn(Cc2ccccc2Cl)c(C)c1CN(C)CC(O)COc1ccc(Cl)cc1 (centres undefined),Potency,[1],inactive
same,outcome,[2],inactive
COc1c(C)cnc(Cn2cnc3c(Cl)nc(N)nc32)c1C,Potency,[1],inactive
same,outcome,[2],inactive
CC(C)C[C@@H](C(=O)N[C@H](C(=O)OC1CCCC1)c1ccccc1)[C@H](O)C(=O)NO,Potency,[1],inactive
same,outcome,[2],inactive
CC(C)n1c(C=C[C@H](O)C[C@H](O)CC(=O)O)c(-c2ccc(F)cc2)c2ccccc21,Potency,[1],inactive
same,outcome,[2],inactive
CCc1cc(-c2n[nH]c(C)c2-c2ccc3c(c2)OCCO3)c(O)cc1O,Potency,[1],4.34 µM (active)
same,outcome,[2],inactive
COc1cccc(OC)c1-c1cc(C(=O)NC2(C(=O)O)C3CC4CC(C3)CC2C4)nn1-c1ccnc2cc(Cl)ccc12 (centres undefined),Potency,[1],inactive
same,outcome,[2],inactive
Cc1csc(-c2nnc(Nc3ccc(Oc4ncccc4-c4ccnc(N)n4)cc3)c3ccccc23)c1,Potency,[1],inactive
same,outcome,[2],inactive
CCC=CC[C@H]1C(=O)CC[C@@H]1CC(=O)OC,Potency,[1],inactive
same,outcome,[2],inactive
C[C@@H]1C[C@H]2[C@@H]3CCC4=CC(=O)C=C[C@]4(C)[C@@]3(F)[C@@H](O)C[C@]2(C)[C@@]1(O)C(=O)CO,activation,[3],-0.0369% and 0.315%
same,max response,[4],-0.146% and 1.68%
same,outcome,[5],inactive
same,outcome,[6],inactive
O=C(O)c1ccc(O)c2ncc(N3CCOCC3)cc12,Potency,[1],inactive
same,outcome,[2],inactive
Cn1cc(-c2ccc3nnc(Sc4ccc5ncccc5c4)n3n2)cn1,Potency,[1],inactive
same,outcome,[2],inactive
CCC(=O)N1CCN(c2ccc(-n3c(=O)ccc4cnc5ccc(-c6cnc7ccccc7c6)cc5c43)cc2C(F)(F)F)CC1,Potency,[1],inactive
same,outcome,[2],inactive
CCCCn1c(=O)n(Cc2ccccc2F)c(=O)c2[nH]c(Cc3ccc(NC(C)=O)cc3)nc21,Potency,[1],inactive
same,outcome,[2],inactive
CN1C(=O)C(Cc2c[nH]c3ccccc23)NC1=S (centres undefined),Potency,[1],inactive
same,outcome,[2],inactive
OCCn1cc(-c2ccc3c(c2)CCC3=NO)c(-c2ccncc2)n1,Potency,[1],inactive
same,outcome,[2],inactive
CCCCc1ccc(NS(=O)(=O)c2ccc(C)c(C(=O)N3CCN(c4cccc(C)c4C)CC3)c2)cc1,Potency,[1],inactive
same,outcome,[2],inactive
CC(O)=C(C#N)C(=O)Nc1ccc(C(F)(F)F)cc1,Potency,[1],inactive
same,outcome,[2],inactive
O=C1Nc2ccc(I)cc2C1=Cc1cc(Br)c(O)c(Br)c1,Potency,[1],5.82 µM (active)
same,outcome,[2],inactive
CC(C)(C)c1[nH]cnc1C=c1[nH]c(=O)c(=Cc2ccccc2)[nH]c1=O,Potency,[1],inactive
same,outcome,[2],inactive
CCCCOCCOc1nc(-c2ccc(C(=O)O)c(F)c2)sc1C,outcome,[2],inactive
CN(C)CCCNC(=O)c1ccc(-c2cc(O)c3ncccc3c2)cc1,Potency,[1],38.7 µM (active)
same,outcome,[2],inactive
Cc1c(C(=O)Nc2ccc(N3C[C@@H](C)O[C@@H](C)C3)nc2)cccc1-c1ccc(OC(F)(F)F)cc1,Potency,[1],inactive
same,outcome,[2],inactive
COC(=O)Nc1ccc(-c2nc(N3CCOCC3)c3cnn(C4CCN(C(=O)OC)CC4)c3n2)cc1,Potency,[1],inactive
same,outcome,[2],inactive
C=CCc1cccc(C=NNC(=O)CN2CCN(Cc3ccccc3)CC2)c1O,outcome,[7],inactive
same,outcome,[8],inactive
same,outcome,[9],inactive
Nc1ccc(-c2ccc3ncc4ccc(=O)n(-c5cccc(C(F)(F)F)c5)c4c3c2)cn1,Potency,[1],27.4 µM (active)
same,outcome,[2],inactive
Cc1cc2c(cc1C1(c3ccc(C(=O)O)cn3)CC1)C(C)(C)CCC2(C)C,outcome,[2],inactive
